# Assay results taken from the supplement of paper PMC4022240.
# ± gives the standard deviation.
# T1: HaloTag-ATRX ADD domain (163-292)
# T1 chain: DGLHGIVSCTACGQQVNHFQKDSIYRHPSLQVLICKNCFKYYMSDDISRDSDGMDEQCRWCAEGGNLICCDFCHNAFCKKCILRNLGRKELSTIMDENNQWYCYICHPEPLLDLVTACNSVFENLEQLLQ
# B1: H3 1-13 A R T Kme3 Q T A R Kac S T G G (peptide)
# chain: ARTKQTARKSTGG
# B2: H3 1-13 A R T Kme3 Q T A R Kme S T G G (peptide)
# chain: ARTKQTARKSTGG
# B3: H3 1-13 A R T Kme3 Q T A R Kme2 S T G G (peptide)
# chain: ARTKQTARKSTGG
# B4: H3 1-13 A R T Kme3 Q T A R Kme3 S T G G (peptide)
# chain: ARTKQTARKSTGG
# B5: H3 1-13 A R T Kme3 Q Tph A R K S T G G (peptide)
# chain: ARTKQTARKSTGG
# B6: H3 1-13 A R T K Q T A R Kac Sph T G G (peptide)
# chain: ARTKQTARKSTGG
# B7: H3 1-13 A R T K Q T A R Kac S T G G (peptide)
# chain: ARTKQTARKSTGG
# B8: H3 1-13 A R T K Q T A R Kme S T G G (peptide)
# chain: ARTKQTARKSTGG
# B9: H3 1-13 A R T K Q T A R Kme Sph T G G (peptide)
# chain: ARTKQTARKSTGG
# B10: H3 1-13 A R T K Q T A R Kme2 S T G G (peptide)
# chain: ARTKQTARKSTGG
# What was measured:
# Assay in all cases: peptide microarray binding signal (635 nm), min-max normalized on array (fraction of array maximum); higher = stronger binding
# Conditions in all cases: peptide region: H3 1-13
# [1] = molecular target: T1, HaloTag-ATRX ADD domain (163-292)
# Method: (§1)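 Histone 13-mer peptides were synthesized as cellulose conjugates with a C-terminal 20-atom PEG linker and printed in triplicate on nitrocellulose. The sequence given is the unmodified backbone; PTMs (Kme1/2/3, Kac, Sph/Tph, Rme/Rme2a/Rme2s, Rcit) are listed in the label and the 'peptide modifications' condition. Slides were probed at 4 °C for 1 h with biotin-labelled (HQ)5-HaloTag reader fusions (ATRX-ADD, ING2-PHD) then streptavidin-Alexa647, or with rabbit histone antibodies then anti-rabbit Alexa647. The mean 635 nm signal of the triplicate spots was scaled 0-1 between the lowest and highest values on each array.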
# [2] = molecular target: HaloTag-ING2 PHD (mouse Ing2 200-280)
# Method: as §1
# [3] = molecular target: anti-H3K4me3 antibody ab8580
# Method: as §1
# [4] = molecular target: anti-H3K9me3 antibody ab8898
# Method: as §1
# [5] = peptide modifications: H3K4me3 H3K9ac, binder concentration: 1:2,000 dilution
# [6] = peptide modifications: H3K4me3 H3K9ac, binder concentration: 1:10,000 dilution
# [7] = peptide modifications: H3K4me3 H3K9me1, binder concentration: 1:2,000 dilution
# [8] = peptide modifications: H3K4me3 H3K9me1, binder concentration: 1:10,000 dilution
# [9] = peptide modifications: H3K4me3 H3K9me2, binder concentration: 1:2,000 dilution
# [10] = peptide modifications: H3K4me3 H3K9me2, binder concentration: 1:10,000 dilution
# [11] = peptide modifications: H3K4me3 H3K9me3, binder concentration: 1:2,000 dilution
# [12] = peptide modifications: H3K4me3 H3K9me3, binder concentration: 1:10,000 dilution
# [13] = peptide modifications: H3K4me3 H3T6ph, binder concentration: 1:2,000 dilution
# [14] = peptide modifications: H3K4me3 H3T6ph, binder concentration: 1:10,000 dilution
# [15] = peptide modifications: H3K9ac H3S10ph, binder concentration: 1:2,000 dilution
# [16] = peptide modifications: H3K9ac, binder concentration: 1:2,000 dilution
# [17] = peptide modifications: H3K9ac, binder concentration: 1:10,000 dilution
# [18] = peptide modifications: H3K9me1, binder concentration: 1:2,000 dilution
# [19] = peptide modifications: H3K9me1, binder concentration: 1:10,000 dilution
# [20] = peptide modifications: H3K9me1 H3S10ph, binder concentration: 1:2,000 dilution
# [21] = peptide modifications: H3K9me1 H3S10ph, binder concentration: 1:10,000 dilution
# [22] = peptide modifications: H3K9me2, binder concentration: 1:2,000 dilution
# [23] = peptide modifications: H3K9me2, binder concentration: 1:10,000 dilution
binder,measurement,setting,value
B1,peptide microarray binding signal,"[1]; peptide modifications: H3K4me3 H3K9ac, binder concentration: 50 nM",0.00768 ± 0.00092
same,peptide microarray binding signal,"[1]; peptide modifications: H3K4me3 H3K9ac, binder concentration: 500 nM",0.00948 ± 0.00033
same,peptide microarray binding signal,"[2]; peptide modifications: H3K4me3 H3K9ac, binder concentration: 10 nM",0.216 ± 0.039
same,peptide microarray binding signal,"[2]; peptide modifications: H3K4me3 H3K9ac, binder concentration: 100 nM",0.199 ± 0.014
same,peptide microarray binding signal,[3]; [5],0.289 ± 0.062
same,peptide microarray binding signal,[3]; [6],0.621 ± 0.31
same,peptide microarray binding signal,[4]; [5],0.0528 ± 0.047
same,peptide microarray binding signal,[4]; [6],0.0162 ± 0.0043
B2,peptide microarray binding signal,"[1]; peptide modifications: H3K4me3 H3K9me1, binder concentration: 50 nM",0.0117 ± 0.0004
same,peptide microarray binding signal,"[1]; peptide modifications: H3K4me3 H3K9me1, binder concentration: 500 nM",0.025 ± 0.0009
same,peptide microarray binding signal,"[2]; peptide modifications: H3K4me3 H3K9me1, binder concentration: 10 nM",0.411 ± 0.074
same,peptide microarray binding signal,"[2]; peptide modifications: H3K4me3 H3K9me1, binder concentration: 100 nM",0.338 ± 0.07
same,peptide microarray binding signal,[3]; [7],0.484 ± 0.13
same,peptide microarray binding signal,[3]; [8],0.592 ± 0.25
same,peptide microarray binding signal,[4]; [7],0.108 ± 0.018
same,peptide microarray binding signal,[4]; [8],0.0413 ± 0.0047
B3,peptide microarray binding signal,"[1]; peptide modifications: H3K4me3 H3K9me2, binder concentration: 50 nM",0.0174 ± 0.00053
same,peptide microarray binding signal,"[1]; peptide modifications: H3K4me3 H3K9me2, binder concentration: 500 nM",0.0402 ± 0.003
same,peptide microarray binding signal,"[2]; peptide modifications: H3K4me3 H3K9me2, binder concentration: 10 nM",0.735 ± 0.11
same,peptide microarray binding signal,"[2]; peptide modifications: H3K4me3 H3K9me2, binder concentration: 100 nM",0.869 ± 0.12
same,peptide microarray binding signal,[3]; [9],0.929 ± 0.063
same,peptide microarray binding signal,[3]; [10],0.889 ± 0.23
same,peptide microarray binding signal,[4]; [9],0.11 ± 0.025
same,peptide microarray binding signal,[4]; [10],0.0347 ± 0.004
B4,peptide microarray binding signal,"[1]; peptide modifications: H3K4me3 H3K9me3, binder concentration: 50 nM",0.0752 ± 0.0036
same,peptide microarray binding signal,"[1]; peptide modifications: H3K4me3 H3K9me3, binder concentration: 500 nM",0.159 ± 0.022
same,peptide microarray binding signal,"[2]; peptide modifications: H3K4me3 H3K9me3, binder concentration: 10 nM",0.582 ± 0.018
same,peptide microarray binding signal,"[2]; peptide modifications: H3K4me3 H3K9me3, binder concentration: 100 nM",0.742 ± 0.14
same,peptide microarray binding signal,[3]; [11],1 ± 0.19
same,peptide microarray binding signal,[3]; [12],1 ± 0.19
same,peptide microarray binding signal,[4]; [11],0.46 ± 0.11
same,peptide microarray binding signal,[4]; [12],0.321 ± 0.037
B5,peptide microarray binding signal,"[1]; peptide modifications: H3K4me3 H3T6ph, binder concentration: 50 nM",0.00724 ± 0.0003
same,peptide microarray binding signal,"[1]; peptide modifications: H3K4me3 H3T6ph, binder concentration: 500 nM",0.0154 ± 0.0024
same,peptide microarray binding signal,"[2]; peptide modifications: H3K4me3 H3T6ph, binder concentration: 10 nM",0.169 ± 0.048
same,peptide microarray binding signal,"[2]; peptide modifications: H3K4me3 H3T6ph, binder concentration: 100 nM",0.484 ± 0.12
same,peptide microarray binding signal,[3]; [13],0.323 ± 0.064
same,peptide microarray binding signal,[3]; [14],0.404 ± 0.061
same,peptide microarray binding signal,[4]; [13],0.0262 ± 0.0036
same,peptide microarray binding signal,[4]; [14],0.00865 ± 0.0019
B6,peptide microarray binding signal,"[1]; peptide modifications: H3K9ac H3S10ph, binder concentration: 500 nM",0.0136 ± 0.00075
same,peptide microarray binding signal,"[2]; peptide modifications: H3K9ac H3S10ph, binder concentration: 100 nM",0.0173 ± 0.0011
same,peptide microarray binding signal,[3]; [15],0.000925 ± 2.1e-05
same,peptide microarray binding signal,[4]; [15],0.00113 ± 0.00013
B7,peptide microarray binding signal,"[1]; peptide modifications: H3K9ac, binder concentration: 50 nM",0.0143 ± 0.00037
same,peptide microarray binding signal,"[1]; peptide modifications: H3K9ac, binder concentration: 500 nM",0.0461 ± 0.0053
same,peptide microarray binding signal,"[2]; peptide modifications: H3K9ac, binder concentration: 10 nM",0.0431 ± 0.012
same,peptide microarray binding signal,"[2]; peptide modifications: H3K9ac, binder concentration: 100 nM",0.0776 ± 0.0087
same,peptide microarray binding signal,[3]; [16],0.00276 ± 0.00088
same,peptide microarray binding signal,[3]; [17],0.00171 ± 7.1e-05
same,peptide microarray binding signal,[4]; [16],0.00554 ± 0.00013
same,peptide microarray binding signal,[4]; [17],0.00185 ± 0.00011
B8,peptide microarray binding signal,"[1]; peptide modifications: H3K9me1, binder concentration: 50 nM",0.0276 ± 0.00028
same,peptide microarray binding signal,"[1]; peptide modifications: H3K9me1, binder concentration: 500 nM",0.0642 ± 0.0027
same,peptide microarray binding signal,"[2]; peptide modifications: H3K9me1, binder concentration: 10 nM",0.0068 ± 0.00044
same,peptide microarray binding signal,"[2]; peptide modifications: H3K9me1, binder concentration: 100 nM",0.0424 ± 0.0055
same,peptide microarray binding signal,[3]; [18],0.00068 ± 2.9e-05
same,peptide microarray binding signal,[3]; [19],0.000628 ± 6.7e-06
same,peptide microarray binding signal,[4]; [18],0.00122 ± 7.3e-05
same,peptide microarray binding signal,[4]; [19],0.00098 ± 4.6e-05
B9,peptide microarray binding signal,"[1]; peptide modifications: H3K9me1 H3S10ph, binder concentration: 50 nM",0.01 ± 0.00047
same,peptide microarray binding signal,"[1]; peptide modifications: H3K9me1 H3S10ph, binder concentration: 500 nM",0.0275 ± 0.00045
same,peptide microarray binding signal,"[2]; peptide modifications: H3K9me1 H3S10ph, binder concentration: 10 nM",0.00961 ± 0.00044
same,peptide microarray binding signal,"[2]; peptide modifications: H3K9me1 H3S10ph, binder concentration: 100 nM",0.02 ± 0.0008
same,peptide microarray binding signal,[3]; [20],0.000831 ± 3.9e-05
same,peptide microarray binding signal,[3]; [21],0.000171 ± 5.1e-06
same,peptide microarray binding signal,[4]; [20],0.00233 ± 0.00015
same,peptide microarray binding signal,[4]; [21],0.00138 ± 2.7e-05
B10,peptide microarray binding signal,"[1]; peptide modifications: H3K9me2, binder concentration: 50 nM",0.0139 ± 0.0015
same,peptide microarray binding signal,"[1]; peptide modifications: H3K9me2, binder concentration: 500 nM",0.0282 ± 0.0022
same,peptide microarray binding signal,"[2]; peptide modifications: H3K9me2, binder concentration: 10 nM",0.00668 ± 0.00014
same,peptide microarray binding signal,"[2]; peptide modifications: H3K9me2, binder concentration: 100 nM",0.00935 ± 0.00046
same,peptide microarray binding signal,[3]; [22],0.00104 ± 0.0001
same,peptide microarray binding signal,[3]; [23],0.000571 ± 1.1e-05
same,peptide microarray binding signal,[4]; [22],0.00128 ± 6.2e-05
same,peptide microarray binding signal,[4]; [23],0.000923 ± 9.6e-06
